Bioassay records deposited in PubChem by several laboratories.
An excerpt weighted towards active compounds, which were near 4.5% of everything screened.
GDH-TPI counter-1: counter-screen for M. tuberculosis FBA inhibitors: GDH-TPI coupled enzymes | GDH-TPI coupled enzyme counterscreen, NADH absorbance | hit rate 1.2% among 360,000 | inhibition, % at 4.8 µM; in the data active = inhibition above about 30%;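 also: 0% = DMSO wells and 100% = wells lacking the enzyme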
PrPC surface inh: cell surface PrPC inhibition, primary TR-FRET screen; P04156; inhibition, % at 13.8 µM; AID 720596; TR-FRET read-out; hit rate 0.43% among 370,000; in the data active = inhibition above about 24%; also: 0% = median of the test wells and 100% = reference compound wells
BJeLR viability: BJeLR cell viability loss | BJeLR (HRASV12) viability, CellTiter-Glo ATP luminescence, 48 h | inhibition, % (no concentration beside the values) | hit rate 0.17% among 300,000; in the data active = inhibition above about 50%; inconclusive = no clear call, values can overlap the other calls
PrP UTR inh: inhibition of PrP 5' UTR reporter expression. AID 488862. hit rate 0.35% among 340,000. inhibition, % (no concentration beside the values). cell-based PrP 5' UTR mRNA reporter, plate reader; in the data active = inhibition above about 52%; also: 0 = median of the neutral control wells
PfHsp40 rescue: restores yeast growth despite PfHsp40 toxicity; hit rate 0.68% among 340,000; growth rescue, % at 12.5 µM; S. cerevisiae expressing PfHsp40, growth rescue, ATP luminescence; in the data active = growth rescue above about 28%, passing the limit was not always enough; inconclusive = no clear call, values can overlap the other calls;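 also: yeast W303a lacking pdr1 and pdr3 grown in galactose medium; growth measured after three days at 30 °C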
FBA Mtb inh: inhibits M. tuberculosis FBA enzyme; P9WQA3; purified M. tuberculosis FBA, fluorescence read-out; inhibition, % at 1 µM; hit rate 2.3% among 360,000;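 also: 0% = vehicle and 100% = reference inhibitor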
Target sequence (P9WQA3 whole entry, looked up): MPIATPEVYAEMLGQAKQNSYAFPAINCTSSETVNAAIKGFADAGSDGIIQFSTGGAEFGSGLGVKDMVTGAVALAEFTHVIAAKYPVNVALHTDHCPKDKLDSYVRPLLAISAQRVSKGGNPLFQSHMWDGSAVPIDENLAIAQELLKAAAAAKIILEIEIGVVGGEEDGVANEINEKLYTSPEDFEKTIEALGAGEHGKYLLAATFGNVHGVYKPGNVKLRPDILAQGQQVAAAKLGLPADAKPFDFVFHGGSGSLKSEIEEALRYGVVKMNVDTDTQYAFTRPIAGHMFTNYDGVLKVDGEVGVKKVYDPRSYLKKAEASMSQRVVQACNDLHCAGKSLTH
Mtb FBA inh conf: confirmation of M. tuberculosis fructose-bisphosphate aldolase inhibitors. shares compounds with FBA Mtb inh. purified M. tuberculosis FBA, fluorescence read-out. inhibition, % at 1 µM. hit rate 78% among 5,600. AID 651616;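 also: 0% = vehicle wells and 100% = reference inhibitor wells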
GDH-TPI counter-2: GDH-TPI inhibition counter-screen for FBA inhibitors | shares compounds with FBA Mtb inh | GDH-TPI coupled enzyme counterscreen, fluorescence | inhibition, % at 1 µM | hit rate 81% among 5,600 | AID 652141; in the data active = inhibition above about 10%
Active calls of the source: *; ? = inconclusive; . = no result given; + = active, no number. Rule as the data show it, unless noted: active = inhibition above about 27%; inactive = the rest.

SMILES	GDH-TPI counter-1	PrPC surface inh	BJeLR viability	PrP UTR inh	PfHsp40 rescue	FBA Mtb inh	Mtb FBA inh conf	GDH-TPI counter-2
COc1ccc2c(CN3CCN(c4ccccc4OC)CC3)cc(=O)oc2c1	.	6	.	.	.	2	.	.
CCN(C(=O)c1cc2c(=O)n3cccc(C)c3nc2s1)C1CCCCC1	3	3	-1	-37	-2	4	.	.
N#Cc1nc(-c2ccco2)oc1N1CCN(c2ccccc2)CC1	9	-1	-3	-12	1	1	.	.
COc1cccc(NC(=O)NNC(=O)COc2ccc3ccccc3c2)c1	10	5	11	-5	-5	37*	+	+
C=CCN1C(=O)[C@@H](CC(=O)NCCc2ccccc2OC)[C@]2(C(=O)OC)CCCCC=C12	.	1	.	.	.	.	.	.
Nc1nc2ccccc2cc1S(=O)(=O)c1ccccc1	-3	-3	-2	-13	0	51*	116*	98*
CCOC(=O)N1CCN(CCC(=O)Nc2cccc(Cl)c2C)CC1	13	-1	0	-9	0	-3	.	.
COc1ccc(-c2oc3ccc(N4CCOCC4)cc3c2C#CCO)cc1	47*	-6	10	-22	1	33*	48*	35*
Cc1cc(C)c(NC(=O)CNC(=O)c2cc(C3CC3)nc3c2cnn3C(C)C)c(C)c1	8	12	.	.	.	35*	121*	92*
COc1ccc(-c2cc(C(=O)NCC3CCCO3)c3cc(C)ccc3n2)cc1 (stereo not given)	12	-4	-4	-17	0	76*	107*	72*
CCOc1ccccc1/C=C/c1cc(C(=O)O)c2ccccc2n1	9	2	-5	-35	?	29*	91*	71*
CCOc1ccc2oc(C(=O)OC(C(=O)NC(N)=O)C(C)C)c(C)c2c1 (stereo not given)	12	5	2	-8	0	40*	+	+
CCOC(=O)Cc1c(C)c2ccc(N(CC)CC)cc2oc1=O	9	-10	3	-18	0	93*	58*	51*
CC1Nc2ccccc2C(=O)N1NS(C)(=O)=O (stereo not given)	10	1	4	-22	-1	50*	74*	61*
O=CNCCCc1nc2ccccc2n1CCc1ccccc1	-7	9	0	-12	0	0	.	.
O=C(c1ccoc1)N1CCN(c2cc(-c3ccccc3)nc3cc(-c4ccccc4)nn23)CC1	5	-3	.	.	.	39*	64*	60*
CCNC(=S)Nc1ccc2c(c1)c(=O)n(C)n2Cc1cccc(C(F)(F)F)c1	3	10	.	.	.	80*	190*	150*
CC(C)(C)c1ccc(-c2nnc(SCC(=O)Nc3ccc(Oc4ccccc4)cc3)n2Cc2ccco2)cc1	.	3	.	.	.	.	.	.
N=c1c(C(=O)NC2CCCCC2)cc2c(=O)n3ccccc3nc2n1CCc1ccccc1	-5	-10	0	-24	0	47*	5	4
COc1ccc(N2CCN(CCC(N)=O)CC2)cc1	7	-3	9	-2	-1	31*	78*	53*
CCC[C@H]1[C@@H](OC(=O)N2CCN(c3ccccc3)CC2)CC[C@@]23CCCN2C(=O)CCC[C@@H]13	.	7	.	.	.	.	.	.
COc1ccccc1C(=O)NC(=O)COC(=O)c1cnccn1	4	2	.	.	.	-1	.	.
Cc1ccc2cc(-c3noc(C4CCCO4)n3)c(=O)[nH]c2c1 (stereo not given)	16	5	4	-20	0	37*	42*	45*
O=C(c1ccncc1F)N1CCC(n2nnc3ncccc32)CC1	.	4	.	.	.	.	.	.
O=C(COc1ccc2c3c(c(=O)oc2c1)CCC3)N[C@@H](Cc1ccccc1)C(=O)O	21	5	-1	17	1	27*	9	-6
SMILES	GDH-TPI counter-1	PrPC surface inh	BJeLR viability	PrP UTR inh	PfHsp40 rescue	FBA Mtb inh	Mtb FBA inh conf	GDH-TPI counter-2
CC(C)(C)NC(=O)c1nc2nc(-c3ccccc3)cc(C(F)(F)F)n2n1	1	-4	0	-6	-1	32*	91*	62*
COc1ccc(N2C(=O)c3ccccc3NC23CCCCC3)cc1	-2	6	4	-111	-2	37*	111*	109*
COc1cccc(/C=N/n2c(N)c(S(=O)(=O)c3cccs3)c3nc4ccccc4nc32)c1	3	-2	9	-4	-2	3	.	.
CN1C/C(=C/c2ccsc2)C(=O)/C(=C/c2ccsc2)C1	15	6	5	-4	3	0	.	.
COc1ccccc1NC(=O)COC(=O)c1ccc(S(=O)(=O)N2CCCCCC2)cc1	13	-9	.	2	-2	5	.	.
Cn1cc(C(=O)N2CCCCCC2)c(=O)c2cc(S(=O)(=O)N3CCCCC3)ccc21	5	-4	-7	-22	-2	-1	.	.
Cc1nccc2c1[nH]c1ccccc12	3	6	-1	-9	-1	94*	4	-4
O=C(NCc1ccccc1F)C1CC(=O)N(c2ccc3c(c2)OCCO3)C1 (stereo not given)	10	0	0	-8	0	-1	.	.
CC(C)(C)OC(=O)CC[C@@H](C(=O)NCCCCCCCCCCC(=O)N1CCN(C(=O)OC(C)(C)C)CC1)n1cc(CCCCCNC(=O)OC(C)(C)C)nn1	7	4	.	13	1	7	.	.
O=c1[nH]c2cc3c(cc2cc1CN(Cc1nnnn1CC1CCCO1)C1CCCC1)OCO3 (stereo not given)	12	-2	-10	9	1	76*	33*	29*
CCCCCCn1c(=O)n2n(c1=O)C[C@]1(OC(=O)NCc3ccccc3)CN(S(=O)(=O)c3ccc(C)cc3)C[C@]1(O)C2	9	-1	.	.	.	-2	.	.
Cc1cc(C)cc(C(=O)Nc2nnc(SCC(=O)NCC3CCCO3)s2)c1 (stereo not given)	20	4	1	-13	-1	2	.	.
Cn1c(=O)c2c(nc(N/N=C/c3cccs3)n2C)n(C)c1=O	25	-14	7	-18	0	-6	.	.
Cc1cc(-c2ccccc2)n2ncc(-c3ccccc3)c2n1	1	-9	0	-24	3	0	.	.
COc1cc(/C=N/NC(=O)C(Cc2c[nH]c3ccccc23)NC(=O)OCC(C)C)cc([N+](=O)[O-])c1OCc1ccccc1 (stereo not given)	5	-7	-2	-38	-1	1	.	.
COc1ccc2[nH]c3c(NCCN(C(C)C)C(C)C)ncnc3c2c1	2	-11	.	-75	1	54*	+	184*
O=C1c2ccccc2NC(c2ccc(-c3cccs3)o2)N1O (stereo not given)	15	1	.	-34	58*	97*	79*	73*
O=C(OCC#CCSc1nnc(-c2cccc3ccccc23)o1)c1ccncc1	.	-6	.	.	.	.	.	.
COc1cc(-c2cnc3c(NC=O)cc(-c4ccccc4Cl)cn23)cc(OC)c1OC	1	5	.	.	.	-1	.	.
Clc1ccc(/C=N/Nc2ncnc3nc[nH]c23)cc1	20	-12	-6	-23	0	-2	.	.
